Rows were chosen to be rich in hits. Some 6.2% of all compounds tested hit in one or more screens of this group.
Gal4-VP16 FLuc: inhibits Gal4-VP16 luciferase reporter, ROR gamma counter-screen. 310,000 compounds, 3.5% hits. Potency, µM (top dose mostly 53.6 µM), for the others: top-dose activity, negative = inhibition, usual class: inhibitors. Drosophila S2 Gal4-VP16 UAS-luciferase, luminescence, 20 h;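 also: Gal4-VP16 expression switched on by copper sulfate through the metallothionein promoter; nearly all actives have a fitted effect of over 50% in size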
RORg inh: ROR gamma (mouse) transcription inhibition; Potency, µM (titrated, usually from 53.6 µM), without a hit: top-dose activity change, negative = inhibition, usual class: inhibitors; Drosophila S2 Gal4-RORgamma UAS-luciferase reporter, 20 h; 310,000 compounds, 5.4% hits; P51450; also: nearly all actives have a fitted effect of over 60% in size
Target sequence (P51450 whole entry, looked up, the tested form may be a part): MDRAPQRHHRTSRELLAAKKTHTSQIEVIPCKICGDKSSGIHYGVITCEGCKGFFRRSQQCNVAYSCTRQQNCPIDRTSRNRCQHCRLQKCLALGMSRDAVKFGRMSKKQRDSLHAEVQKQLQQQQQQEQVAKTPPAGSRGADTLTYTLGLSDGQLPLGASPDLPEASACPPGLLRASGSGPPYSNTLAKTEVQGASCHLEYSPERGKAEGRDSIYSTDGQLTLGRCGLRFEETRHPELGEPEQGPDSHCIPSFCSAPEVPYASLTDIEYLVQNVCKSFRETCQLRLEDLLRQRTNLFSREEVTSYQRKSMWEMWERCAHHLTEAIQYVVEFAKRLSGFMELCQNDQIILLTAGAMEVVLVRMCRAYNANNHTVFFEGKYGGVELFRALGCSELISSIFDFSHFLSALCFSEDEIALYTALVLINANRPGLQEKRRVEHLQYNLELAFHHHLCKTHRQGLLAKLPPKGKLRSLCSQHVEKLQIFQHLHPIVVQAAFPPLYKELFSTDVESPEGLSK
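In this cell-based reporter format, copper sulfate (700 uM final) drives Gal4–ROR gamma fusion expression from a metallothionein promoter in Drosophila Schneider cells; compounds preincubated 1 hr, reporter read after 20 hr at ambient temperature.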
KinaseGlo FLuc: counter-screen: inhibitors of Kinase-Glo firefly luciferase; AID 1379; 200,000 compounds, 0.28% hits; Potency, µM (top dose mostly 38.3 µM), for inactives: top-dose activity change, negative = inhibition, usual class: inhibitors; Q27757; Kinase-Glo luciferase, ATP luminescence, 8 min; also: nearly all actives have a fitted effect of over 60% in size
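Compounds were added to a substrate mix at pH 7.2 (50 mM imidazole, 10 uM ATP, within the enzyme's linear range), followed by Kinase-Glo detection reagent; luminescence was measured after 8 minutes at ambient temperature.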
The depositor's hits bear a star; ? = inconclusive; / = no result shown; [ ] = another dose, or the depositor's remark. Calls follow the shape of the dose curve; as a rule, active = well fitted curve in the direction sought with a large enough effect; inconclusive = small, poorly fitted or top-dose-only effect, or another doubt; inactive = no such curve, though single readings can be large; an effect the other way counts as inactive or inconclusive. % is scaled to controls: 0 for no effect and ±100 for the full control effect; potency is read from the fitted curve at half-maximal effect.

SMILES	Gal4-VP16 FLuc	RORg inh	KinaseGlo FLuc
Nc1nc2sc3c(c2cc1C(=O)NCC(=O)O)CCCC3	?	10µM*	/
COC(=O)[C@H](Cc1ccccc1)NC(=O)O[C@@H]1C(=O)c2ccc(OC)cc2O[C@H]1c1ccc2c(c1)OCO2	1%	-12%	2%
O=C(NCc1n[nH]c(=S)n1-c1ccccc1)c1ccco1	5%	23%	6%
COc1ccccc1C(=O)NC(=S)Nc1ccc(N2CCN(C(=O)c3ccco3)CC2)cc1	10µM*	-13%	/
CCn1ccnc1CN1CCCC(CO)(Cc2cccc(OC)c2)C1 (stereo unspecified)	10%	-30%	-1%
Cc1ccc(S(=O)(=O)CNC(=O)c2ccccc2)cc1	-21%	?	0%
Nc1nonc1-c1noc(CCCCCN2C(=O)c3ccccc3C2=O)n1	/	?	0%
Cn1c(COc2ccccc2)nnc1SCCSc1nnc(COc2ccccc2)n1C	-4%	21%	3%
CC(=O)c1ccc(S(=O)(=O)NC2CC2)cc1	-2%	23%	/
O=C(O)c1ccc(/C=N/N2CCN(Cc3ccccc3)CC2)cc1	19%	2%	0%
COc1cccc(/C=N/NC(=O)C[n+]2ccccc2)c1O	7%	-33%	-3%
CCNC1=C(Cl)C(=O)c2ccccc2C1=O	-3%	?	-13%
CCOC(=O)[C@H](Cc1ccc(O)cc1)NC(=O)c1ccccc1	?	1.4µM*	/
COc1cc(OC)cc(C(=O)Oc2c(CN3CCOCC3)cc(Cl)c3cccnc23)c1	3.2µM*	4.5µM*	/
O=C(CCN1CCN(C(c2ccccc2)c2ccccc2)CC1)N/N=C/c1ccc(O)cc1O	-19%	14µM*	-2%
Cc1cc(C)nc(N/N=C/c2ccc3c(c2)OCCO3)n1	-18%	?	-6%
O=C(/C=C/c1cccs1)Nc1scc(-c2ccccc2)c1C(=O)O	13µM*	10µM*	-12%
CCOC(=O)C1CCCN(S(=O)(=O)c2ccccc2)C1 (stereo unspecified)	-3%	0%	0%
c1ccc(C2=NNC(=NC3CC3)SC2)cc1	13µM*	14µM*	4.5µM*
COCCNc1cc(-c2ccccc2CN(C)C)ncn1	14%	0%	-1%
O=C(NC(=S)Nc1ccccc1)C1CCCCC1	4µM*	2.8µM*	/
CC(=O)c1cccc(S(=O)(=O)NCC2CCCCC2)c1	-8%	16%	-3%
CCCN1C2CCCC1CC(NC(=S)Nc1cccc(C)c1C)C2 (stereo unspecified)	-8%	5%	/
Cc1cc(Nc2nc3ccccc3[nH]c2=O)n(-c2ccccc2)n1	2%	-5%	0%
CCCCCCCCCCn1c2c(c(=N)c3c1CCC3)CCC2	3.2µM*	8.9µM*	-6%
SMILES	Gal4-VP16 FLuc	RORg inh	KinaseGlo FLuc
O=C(/C=C/c1ccccc1[N+](=O)[O-])Nc1cccnc1	-6%	?	-1%
Oc1cc2ccccc2cc1-c1n[nH]c(=S)n1Cc1ccco1	-4%	13µM*	-2%
CN(C)S(=O)(=O)c1ccc(S(=O)(=O)NC2CCOC(C)(C)C2)cc1 (stereo unspecified)	-8%	-13%	0%
O=C(COc1ccccc1)NCc1n[nH]c(=S)n1-c1ccccc1	10%	-28%	-3%
Cc1ccc(NC(=O)CCC(=O)NNC(=O)COc2ccc([N+](=O)[O-])cc2)cc1C	0%	-33%	/
N#Cc1c(N(CC(=O)O)CC(=O)O)sc(C(=O)O)c1CC(=O)O	-8%	-1%	/
C/C(=N\NC(=O)c1cccc(C)c1)c1ccc(N2CCOCC2)cc1	4%	?	-3%
Cc1ccn2cc(CNC(=O)c3ccc(Br)o3)nc2c1	15%	0%	-2%
NS(=O)(=O)c1cccc(NC(=O)CC(NC(=O)c2ccccc2Cl)c2ccccc2)c1 (stereo unspecified)	-2%	-6%	/
CCCC[C@H]1CCCO[C@@](C(=O)NCc2cc(C)n(C)n2)(C(F)(F)F)C1	-9%	-7%	/
COC(=O)C1=C(C)[C@H](O)[C@@H](C)[C@](C)(c2cc(OC)c(C)c(OC)c2COc2ccccc2)O1	2%	20%	0%
CC(C)C(=O)NC(=S)Nc1ccccn1	?	13µM*	/
Cc1ccc(CSc2nc3ccncc3[nH]2)cc1	7.9µM*	7.9µM*	11µM*
O=C(N/N=C1/C(=O)c2cccc3cccc1c23)c1ccc(Cl)cc1	?	-21%	-5%
O=S(=O)(c1ccc(F)cc1)N1CCN(c2ncnc3c2cnn3-c2ccccc2)CC1	1%	16%	-3%
c1ccc2c(c1)CC1(CCCC1)n1nnnc1-2	5%	0.71µM*	/
COc1ccc(C2/C=C\CN(S(=O)(=O)c3ccc(C)cc3)C(C)C(=O)N2Cc2ccc(F)cc2)cc1 (stereo unspecified)	-8%	15%	/
Cc1cc(NC(=O)c2oc3ccccc3c2C)ccc1-n1cnnn1	?	?	-1%
O=C(Nc1ccc(CN2CCOCC2)cc1)c1ccc(-c2cccc(Cl)c2)o1	-14%	19%	-7%
O=C(NNC(=O)c1cc2ccccc2cc1O)c1cccs1	?	20µM*	/
Cc1ccccc1NC(=S)N(CCCN1CCCCC1)Cc1ccco1	-2%	-23%	-4%
COc1cc2c(cc1NC(=O)CSc1ccc(Cl)cc1)oc1ccccc12	-9%	6%	6%
O=Cc1ccsc1B(O)O	2%	-9%	0%
COC(=O)c1cccc(C23CC4(C2)[C@H](CN(CC2CCCCC2)[C@@H]4c2ccccc2)C3c2ccc(Cl)nc2)c1 (stereo partly specified)	-12%	8%	-6%
N#CCCN1CCn2c1nc1ccccc12	0%	3%	-2%
SMILES	Gal4-VP16 FLuc	RORg inh	KinaseGlo FLuc
FC(F)(F)c1cccc(N2CCN(C(=S)NC3CCCCC3)CC2)c1	?	16µM*	0%
CC(C)CCOc1cccc(OCC(=O)Nc2ccncc2)c1	8.9µM*	?	/
CC(C)(C)c1ccc(C(=O)NC(=S)Nc2sc3c(c2C#N)CCC3)cc1	-7%	1%	5%
C=CCn1c(O)c(N=NC(=S)Nc2ccccc2F)c2cc(S(=O)(=O)N3CCOCC3)ccc21	2µM*	0.45µM*	-1%
O=C(c1c(F)cccc1F)N1CCN(c2cccc(C(F)(F)F)c2)CC1	18µM*	?	-2%
CCSc1nnc(NC(=O)CSc2nccn2-c2cccc(C)c2C)s1	?	10µM*	/
Cn1c(Cc2c[nH]c3ccccc23)n[nH]c1=S	6%	-19%	0%
CCOC(=O)C1=C(N)N(c2cc(S(=O)(=O)N3CCOCC3)ccc2Cl)C(=O)C1	5%[10 µM]	1%	-2%
Cn1c(=N)n(CC(=O)c2ccc(F)cc2)c2ccccc21	11µM*	8.9µM*	/
CCOC(=O)c1nc(C)sc1-c1ccnn1S(=O)(=O)c1ccc(C)cc1	0%	-2%	/
COc1cccc2sc(N)nc12	-12%	0%	/
Cn1nc(C(F)(F)F)c(-c2cccc(C(F)(F)F)c2)c1NC(=O)Nc1ccc(F)cc1	-8%	40%	/
Cc1ccc(-c2nc(=S)c3c(n2CC2CCCO2)CC(C)(C)OC3)cc1 (stereo unspecified)	-8%	22%	2%

Screens as filed in PubChem BioAssay.
